Assay results as given in PubChem BioAssay.
The source made the active and inactive calls. Unless noted, how the calls were made is not given here.

Legend:
[1] = tested on: Wnt5a (protein binding on small-molecule microarray); assay: Wnt5a binders on small-molecule microarray, primary screen, biophysical, 635/667 nm fluorescence (AID 1142); conditions: 635 nm fluorescence, higher = more signal;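 further: fluorescence read at 667 nm with signal to noise per printed feature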
[2] = cell viability in Huh7 cells, primary screen, cytotoxicity control for HCV replication inhibitor project, CellTiter-Glo luminescence, basal, 48 h (AID 1143); conditions: Huh7 HCV replicon, higher = more signal, called active from +8 up or from −8 down;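 further: Huh7 hepatoma cells carrying a hepatitis C replication reporter with no stimulus; test concentration not given here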
[3] = P. aeruginosa biofilm formation inhibitors, primary screen, PAO1 strain, BacTiter-Glo luminescence, LB-PBS (AID 1144); conditions: 12 h, higher = more signal
[4] = CREB reporter modulators without forskolin, primary screen, cell-based, PC12, CRE-LacZ reporter, unstimulated (AID 1145); conditions: no forskolin, luminescence, 4.5 h, higher = more signal, called active from +8 up or from −8 down
[5] = CREB reporter modulators under forskolin, primary screen, cell-based, PC12, CRE-LacZ reporter, forskolin-stimulated (AID 1146); conditions: luminescence, 4.5 h, higher = more signal, called active from +8 up or from −8 down;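 further: PC12 cells with 6xCRE LacZ reporter stimulated by forskolin 10 µM; beta-galactosidase reporter signal reflecting CREB driven transcription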
[6] = molecular target: Streptavidin (Streptomyces avidinii) (UniProt P22629); assay: streptavidin binders on small-molecule microarray, primary screen, artefact control for SMM compound annotation, biophysical, 635/667 nm fluorescence (AID 1147); conditions: streptavidin binding, higher = more signal;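 further: signal reflects streptavidin binding to arrayed compounds as a control protein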
Chain of Streptavidin (Streptomyces avidinii) (P22629 whole entry, looked up): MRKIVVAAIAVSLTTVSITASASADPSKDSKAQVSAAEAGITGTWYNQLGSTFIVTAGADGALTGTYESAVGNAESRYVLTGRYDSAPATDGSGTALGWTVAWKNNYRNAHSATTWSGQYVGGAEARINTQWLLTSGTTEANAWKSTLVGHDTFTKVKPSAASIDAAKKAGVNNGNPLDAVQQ

[7] = small-molecule binders of probe aInhba, primary screen, biochemical, small-molecule microarray, 635/667 nm fluorescence (AID 1148); conditions: higher = more signal;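 further: score merges 667nm spot fluorescence with signal-to-noise for antibody binding to printed compounds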
Torsin-1A (Homo sapiens) [8] = molecular target: Torsin-1A (Homo sapiens) (UniProt O14656); assay: torsin A binders from cell lysate, primary screen, small-molecule microarray, wild-type, 635/667 nm (AID 1149); conditions: COS7 hTOR1A-WT lysate, 635 nm fluorescence, higher = more signal
Chain of Torsin-1A (Homo sapiens) (O14656 whole entry, looked up): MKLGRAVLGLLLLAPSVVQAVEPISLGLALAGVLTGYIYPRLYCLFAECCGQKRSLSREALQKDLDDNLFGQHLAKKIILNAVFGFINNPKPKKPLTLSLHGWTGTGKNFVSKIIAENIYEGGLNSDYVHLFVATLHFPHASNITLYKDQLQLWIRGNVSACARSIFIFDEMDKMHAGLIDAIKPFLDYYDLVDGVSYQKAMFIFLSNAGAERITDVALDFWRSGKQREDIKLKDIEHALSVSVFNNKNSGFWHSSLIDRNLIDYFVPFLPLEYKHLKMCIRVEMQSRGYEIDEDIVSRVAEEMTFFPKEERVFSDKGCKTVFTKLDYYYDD

Torsin-1A (Homo sapiens) [9] = molecular target: Torsin-1A (Homo sapiens) (UniProt O14656); assay: small-molecule binders of mutant TOR1A in lysate, primary screen, cell lysate, small-molecule microarray, COS7 lysate, 635/667 nm fluorescence (AID 1150); conditions: COS7 hTOR1A mutant lysate, 635 nm fluorescence, higher = more signal;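 further: score pools 667 nm emission and signal to noise measuring lysate protein binding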
[10] = tested on: Sonic hedgehog protein (Shh); assay: small-molecule binders of Shh protein, primary screen, biochemical, small-molecule microarray, 635/667 nm fluorescence (AID 1151); conditions: small-molecule microarray binding, 635 nm fluorescence; higher = more signal;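 further: Shh protein binding to compounds spotted on small-molecule microarray slides; score combines spot fluorescence intensity with signal-to-noise across triplicate slides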
[11] = E. coli DRC41 culture turbidity changes, primary screen, E. coli filamentation inducer project, strain DRC41, OD650, 48 h (AID 1152);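 further: E. coli MC1000 strain DRC41 lacking acrAB efflux pump and sulA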; conditions: E. coli DRC41 (acrAB sulA), higher = more signal, called active from +8 up or from −8 down
[12] = small-molecule binders of probe aLefty1, primary screen, biochemical, small-molecule microarray, 635/667 nm fluorescence (AID 1153); conditions: higher = more signal;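 further: score merges spot fluorescence with signal-to-noise ratio from the scanned slide images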
[13] = PSAC antagonists in infected red cells, primary screen, cell-based, P. falciparum Indochina, OD700, 1 h (AID 1154); conditions: P. falciparum Indochina infected RBC osmotic lysis, higher = more signal, called active from +8 up or from −8 down
[14] = PSAC antagonists in infected red cells, primary screen, cell-based, P. falciparum Indochina, OD700, 2 h (AID 1155);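 further: lysis reports solute entry through the parasite surface anion channel PSAC; channel blockers reduce lysis of infected cells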; conditions: P. falciparum Indochina infected erythrocytes, osmotic lysis OD700; higher = more signal, called active from +8 up or from −8 down
[15] = osmotic lysis modulators in infected erythrocytes, primary screen, PSAC antagonist project, cell-based, P. falciparum Indochina, OD700, 3 h (AID 1156); conditions: higher = more signal, called active from +8 up or from −8 down
[16] = PSAC antagonists in infected red cells, primary screen, cell-based, P. falciparum Indochina, OD700, 18 h (AID 1157); conditions: P. falciparum Indochina infected erythrocytes, osmotic lysis OD700, 18 h; higher = more signal, called active from +8 up or from −8 down
[17] = modulators of S6 phosphorylation in cells, primary screen, cell-based, A549, cytoblot, luminescence, serum-stimulated (AID 1158); conditions: A549 phospho-S6 cytoblot, 5 h, higher = more signal;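 further: serum-stimulated A549 lung adenocarcinoma cells; signal is phosphorylated S6 detected by cytoblot immunostaining with HRP secondary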
[18] = molecular target: NADPH oxidase 2 (Homo sapiens) (UniProt P04839); assay: NOX2-dependent H2O2 signal modulators, primary screen, NOX inhibitor project, cell-based, HEK293-NOX2, PMA-stimulated, Amplex Red fluorescence (AID 1159); conditions: 45 min, higher = more signal, called active from +8 up or from −8 down; further: test concentration not given here
Chain of NADPH oxidase 2 (Homo sapiens) (P04839 whole entry, looked up): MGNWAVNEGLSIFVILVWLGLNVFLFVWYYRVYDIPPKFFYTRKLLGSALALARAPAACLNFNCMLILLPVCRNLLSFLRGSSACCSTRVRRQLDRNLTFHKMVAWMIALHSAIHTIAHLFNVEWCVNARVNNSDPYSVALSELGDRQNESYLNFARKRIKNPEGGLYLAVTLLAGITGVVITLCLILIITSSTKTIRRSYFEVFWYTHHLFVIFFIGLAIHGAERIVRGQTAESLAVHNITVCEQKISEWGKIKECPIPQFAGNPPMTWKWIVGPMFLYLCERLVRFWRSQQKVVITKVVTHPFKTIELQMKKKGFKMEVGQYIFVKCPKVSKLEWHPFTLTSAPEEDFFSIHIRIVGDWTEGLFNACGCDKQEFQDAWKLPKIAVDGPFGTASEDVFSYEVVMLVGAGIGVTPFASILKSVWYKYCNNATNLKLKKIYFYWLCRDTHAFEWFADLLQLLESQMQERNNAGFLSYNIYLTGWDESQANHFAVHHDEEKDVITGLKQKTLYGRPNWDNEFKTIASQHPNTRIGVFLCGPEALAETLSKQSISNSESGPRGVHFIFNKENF

[19] = molecular target: NADPH oxidase 4 (Homo sapiens) (UniProt Q9NPH5); assay: NOX4-dependent H2O2 signal modulators, primary screen, NOX inhibitor project, cell-based, HEK293-NOX4, tetracycline-induced, Amplex Red fluorescence (AID 1160); conditions: 45 min, higher = more signal, called active from +8 up or from −8 down
Chain of NADPH oxidase 4 (Homo sapiens) (Q9NPH5 whole entry, looked up): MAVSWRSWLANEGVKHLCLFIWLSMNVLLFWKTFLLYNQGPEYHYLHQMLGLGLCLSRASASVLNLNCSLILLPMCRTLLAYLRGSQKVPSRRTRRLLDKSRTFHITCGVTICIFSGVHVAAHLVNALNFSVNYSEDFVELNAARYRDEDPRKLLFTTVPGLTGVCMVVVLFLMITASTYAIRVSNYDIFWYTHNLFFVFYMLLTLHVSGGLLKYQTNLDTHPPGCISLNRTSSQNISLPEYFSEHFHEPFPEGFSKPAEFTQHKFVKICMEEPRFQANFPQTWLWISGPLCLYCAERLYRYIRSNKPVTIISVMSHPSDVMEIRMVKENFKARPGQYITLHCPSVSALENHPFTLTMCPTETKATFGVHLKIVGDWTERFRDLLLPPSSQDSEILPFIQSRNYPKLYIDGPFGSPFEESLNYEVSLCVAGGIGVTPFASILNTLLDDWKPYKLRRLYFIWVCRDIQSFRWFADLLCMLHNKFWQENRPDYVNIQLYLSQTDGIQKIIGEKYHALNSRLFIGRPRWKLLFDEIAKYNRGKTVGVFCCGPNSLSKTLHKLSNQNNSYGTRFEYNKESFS

[20] = molecular target: NADPH oxidase 5 (Homo sapiens) (UniProt Q96PH1); assay: NOX5-dependent H2O2 signal modulators, primary screen, NOX inhibitor project, cell-based, HEK293-NOX5, Amplex Red fluorescence (AID 1161); conditions: HEK293-NOX5, ionomycin, 45 min, higher = more signal
Chain of NADPH oxidase 5 (Homo sapiens) (Q96PH1 whole entry, looked up): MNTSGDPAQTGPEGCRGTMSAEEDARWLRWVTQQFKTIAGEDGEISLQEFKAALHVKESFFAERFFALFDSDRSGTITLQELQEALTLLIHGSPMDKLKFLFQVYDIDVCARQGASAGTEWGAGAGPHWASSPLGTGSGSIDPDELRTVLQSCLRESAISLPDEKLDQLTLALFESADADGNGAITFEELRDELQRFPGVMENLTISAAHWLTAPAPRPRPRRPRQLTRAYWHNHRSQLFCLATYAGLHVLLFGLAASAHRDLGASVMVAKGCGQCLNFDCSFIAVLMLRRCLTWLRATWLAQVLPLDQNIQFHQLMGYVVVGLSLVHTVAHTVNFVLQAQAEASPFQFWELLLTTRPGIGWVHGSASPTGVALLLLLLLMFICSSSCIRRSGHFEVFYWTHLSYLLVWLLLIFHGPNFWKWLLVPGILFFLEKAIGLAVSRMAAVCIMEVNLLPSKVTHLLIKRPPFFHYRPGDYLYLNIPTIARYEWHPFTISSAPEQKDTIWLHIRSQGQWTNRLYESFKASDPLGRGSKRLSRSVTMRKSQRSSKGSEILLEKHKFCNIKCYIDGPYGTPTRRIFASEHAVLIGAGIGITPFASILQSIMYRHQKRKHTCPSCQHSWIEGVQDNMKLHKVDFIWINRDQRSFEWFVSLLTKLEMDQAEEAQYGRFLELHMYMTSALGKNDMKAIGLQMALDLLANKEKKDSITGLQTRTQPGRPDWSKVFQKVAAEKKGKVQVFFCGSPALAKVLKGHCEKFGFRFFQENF

| SMILES | composite z-score [1] | z-score [2] | z-score [3] | z-score [4] | z-score [5] | composite z-score [6] | composite z-score [7] | composite z-score (Torsin-1A (Homo sapiens) [8]) | composite z-score (Torsin-1A (Homo sapiens) [9]) | composite z-score [10] | z-score [11] | composite z-score [12] | z-score [13] | z-score [14] | z-score [15] | z-score [16] | z-score [17] | z-score [18] | z-score [19] | z-score [20] |
| --- | --- | --- | --- | --- | --- | --- | --- | --- | --- | --- | --- | --- | --- | --- | --- | --- | --- | --- | --- | --- |
| [N-]=[N+]=Nc1ccccc1[C@H]1OC(c2ccc(OCCCO)cc2)=N[C@@]1(Cc1ccccc1)C(=O)NCCN1CCOCC1 | 1.47 | -3.37 (inactive) | -0.395 (inactive) | -0.697 (inactive) | -1.62 (inactive) | 1.32 | 0.936 | 0.596 | 0.0723 | 1.44 | 0.378 (inactive) | 0.31 | 33.5 (active) | 30.9 (active) | 2.73 (inactive) | 8.84 (active) | 0.138 | -1 (inactive) | 0.585 (inactive) | 1.57 |
| CC(C)C(O)C1C=CC2C(=O)N(c3ccccc3)C(=O)C2N1Nc1ccccc1 (stereo not given) | 0.271 | -3.03 (inactive) | -1.35 (inactive) | 0.819 (inactive) | 0.418 (inactive) | 0.874 | 0.0756 | 0.64 | 0.923 | 1.04 | -0.471 (inactive) | -0.0163 | 1.2 (inactive) | -0.4 (inactive) | 1.33 (inactive) | -0.741 (inactive) | 0.325 | -3.32 (inactive) | -4.05 (inactive) | -6.43 |
| COCCOC(=O)N1C(=O)[C@@]2(c3cc(C#CC4(O)CCCCCC4)ccc31)[C@H](C(=O)Nc1nc3ccccc3s1)[C@H]1C(=O)O[C@H](c3ccccc3)[C@H](c3ccccc3)N1[C@@H]2c1ccc(O)cc1 | 0.62 | -0.804 (inactive) | -0.374 (inactive) | 0.245 (inactive) | 7.33 (inactive) | 0.857 | 0.117 | 0.878 | 0.753 | 1.52 | 0.0662 (inactive) | 0.219 | 0.4 (inactive) | 0.925 (inactive) | -0.186 (inactive) | 1.47 (inactive) | -0.335 | 1.01 (inactive) | 0.286 (inactive) | 0.785 |
| CCCCCN1CC=CC23O[C@@H]4/C=C\CCC(C)OC(=O)C4[C@H]2C(=O)N(C(CO)C(C)C)[C@@H]3C1=O (stereo not given in full) | -0.236 | 0.209 (inactive) | -1.34 (inactive) | -1.58 (inactive) | -0.601 (inactive) | -0.282 | -0.101 | -1.36 | -0.303 | 0.866 | 1.66 (inactive) | -0.106 | 1.38 (inactive) | 0.881 (inactive) | 1.2 (inactive) | 0.699 (inactive) | -0.0209 | 1.36 (inactive) | -0.231 (inactive) | 1.86 |
| COc1ccc([Si](C)(C)[C@@H]2[C@@H](CC(=O)N3Cc4ccccc4C[C@H]3CO)O[C@]3(C(=O)N(Cc4ccc(N5C(=O)c6cccc7cccc5c67)cc4)c4ccccc43)[C@H]2C)cc1 | 0.453 | -2.28 (inactive) | -0.334 (inactive) | 2.34 (inactive) | 0.972 (inactive) | 0.29 | 0.0319 | 0.645 | 0.592 | 1.69 | -0.967 (inactive) | 0.0391 | 3.62 (inactive) | 1.49 (inactive) | -0.149 (inactive) | 0.694 (inactive) | -0.297 | 0.878 (inactive) | 0.929 (inactive) | 2.03 |
| CO[C@H]1O[C@H](CO)[C@@H](OC(=O)CCc2ccccc2)[C@@H]2OC(=O)[C@@H](Cc3ccccc3)C/C=C/C[C@H](Cc3ccccc3)C(=O)O[C@@H]12 | 0.411 | -2.33 (inactive) | -0.605 (inactive) | -0.655 (inactive) | -0.43 (inactive) | 0.29 | -0.315 | -0.293 | 0.169 | 0.476 | 0.453 (inactive) | -0.0054 | 4.5 (inactive) | 0.829 (inactive) | 1.23 (inactive) | 0.546 (inactive) | 0.658 | -4.56 (inactive) | -0.97 (inactive) | -2 |
| CCOC(=O)C[C@H]1[C@H](OC(=O)c2ccc(-c3ccccc3)cc2)[C@@H](NC(=O)CC(C)C)c2cc(OCCCO)ccc2N1C(=O)c1ccc2ccccc2n1 | -0.0361 | -0.0042 (inactive) | -0.453 (inactive) | 1.04 (inactive) | -0.428 (inactive) | 1.31 | -0.0259 | 0.0908 | 0.31 | 0.637 | -0.0672 (inactive) | -0.274 | 2.19 (inactive) | 0.0409 (inactive) | 0.457 (inactive) | 0.238 (inactive) | 0.2 | -1.89 (inactive) | 0.452 (inactive) | -0.0775 |
